Hits are enriched below; roughly 4.2% of the tested compounds scored in any of these assays.
TRPV1 PAM = HTS Assay for Compounds that Act as Potentiators of the Vanilloid Receptor 1. Transient receptor potential cation channel subfamily V member 1 (Homo sapiens), Q8NER1. hit rate 0.02% among 320,000. potentiation, % at 8.33 µM. TRPV1-expressing cells, Fluo-8 calcium influx, capsaicin EC20 potentiation. AID 540277, 2011; in the data active means potentiation above about 80%; inconclusive means between about 30% and that limit; further: 0% is about no effect
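Cells expressing TRPV1 were dye-loaded with Fluo-8 and read kinetically: 10 s baseline, 3 min after compound (agonist portion), then 2 min after EC20 capsaicin (allosteric enhancer portion). Calcium-bound dye fluorescence at 480/520 nm.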
D1 agonist = Allosteric Agonists of the Human D1 Dopamine Receptor: qHTS; HEK293 T-REx D1 cells, calcium flux, agonist mode; activation, % at 2 µM; hit rate 1% among 360,000; AID 504660, 2011; in the data active means activation above about 30%; further: 0% is about no effect
Target sequence (P21728 whole entry, looked up): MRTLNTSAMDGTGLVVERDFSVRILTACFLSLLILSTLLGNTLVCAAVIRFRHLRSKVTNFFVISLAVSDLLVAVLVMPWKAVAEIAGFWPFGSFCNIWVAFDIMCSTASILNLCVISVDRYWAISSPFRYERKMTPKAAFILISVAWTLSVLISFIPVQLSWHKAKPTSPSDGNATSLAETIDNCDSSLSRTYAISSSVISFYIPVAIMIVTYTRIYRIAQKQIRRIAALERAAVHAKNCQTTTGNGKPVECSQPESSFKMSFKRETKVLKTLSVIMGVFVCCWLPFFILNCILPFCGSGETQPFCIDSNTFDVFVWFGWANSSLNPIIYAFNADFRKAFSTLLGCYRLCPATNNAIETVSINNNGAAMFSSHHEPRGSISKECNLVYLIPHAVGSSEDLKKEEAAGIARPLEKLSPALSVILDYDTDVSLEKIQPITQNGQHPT
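Tetracycline-induced HEK293 TREx D1 cells, force-coupled to calcium signalling, were dye-loaded with a no-wash calcium kit. Compound was pin-added after a 10 s baseline. Fluorescence was read kinetically at 1 cycle/s for 180 s, with calcium rises flagged as agonism.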
D1 potentiator = Potentiators of Human D1 Dopamine Receptor: qHTS; hit rate 0.036% among 360,000; potentiation, % at 10 µM; HEK293 TREx D1 cells, calcium flux, dopamine EC20 potentiation; in the data active means potentiation above about 30%; further: 0% is about no effect
TRPV1 agonist = HTS Assay for Compounds that Act as Agonists of the Vanilloid Receptor 1; TRPV1-expressing cells, Fluo-8 calcium influx, agonist mode; hit rate 0.19% among 320,000; activation, % at 8.33 µM; in the data active means activation above about 80%; inconclusive means between about 30% and that limit; further: 0% is about no effect
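Fluo-8 calcium influx in TRPV1-expressing cells, kinetic read (ex 480/em 520 nm). Compound added and read 3 min for agonist activity, followed by capsaicin at EC20 final and 2 min further read for enhancement.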
D1 antag = Antagonist of Human D 1 Dopamine Receptor: qHTS; D(1A) dopamine receptor (Homo sapiens), P21728; HEK293 TREx D1 cells, calcium flux, dopamine EC80; stronger effect = lower value; activity change, negative = inhibition, % at 10 µM; hit rate 3.2% among 360,000; in the data active means activity change below about -30%; further: on the % scale 0 is the no-effect control and ±100 the full control effect
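HEK293 T-REx cells expressing inducible, force-coupled D1 receptor; no-wash Ca dye, 30–90 min RT. Cmpd → 180 s read at 1 Hz → EC80 DA → 180 s read.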
* marks the source's active call; other numbers are inactive results; ? = inconclusive; . = no result given; ! = repeats disagree.

SMILES | TRPV1 PAM | D1 agonist | D1 potentiator | TRPV1 agonist | D1 antag
CCCOC(=O)CSc1nc(N)c(C#N)c(CC)c1C#N | 0 | 4 | -5 | -5 | -40*
O=C1COc2ccc(C(=O)COC(=O)Cc3c(F)cccc3Cl)cc2N1 | -18 | 12 | 1 | 17 | -31*
Cc1ccc(OCCCn2ccnc2)c(Br)c1 | 11 | 5 | -7 | 2 | -68*
Cc1cc(C(=O)Nc2cccc([N+](=O)[O-])c2C)cs1 | 0 | 1 | -6 | 5 | 4
N#Cc1nc(Cc2ccccc2)oc1NCc1ccccc1Cl | -7 | 9 | -5 | 0 | -37*
O=C(NCc1ccc2c(c1)CCN2C(=O)c1ccncc1)c1ccccc1Br | . | 9 | -4 | . | -31*
COc1ccc(N2C(=O)Cc3cc(OC)c(OC)cc3C2c2ccc(F)cc2)cc1 (stereo not given) | . | 3 | -1 | . | 6
CN(CCC#N)C(=S)Nc1ccc(F)cc1 | 28 | 2 | -2 | -7 | -31*
Cc1ccc(Oc2nnc(-c3cccs3)c3ccccc23)cc1 | 14 | 0 | -1 | 19 | 14
O=C(CCS(=O)(=O)c1cccs1)Nc1ccc(C(=O)Nc2ccccc2F)cc1 | . | 12 | 0 | . | -8
COc1ccccc1N1CCN(S(=O)(=O)c2ccccc2)CC1 | -3 | 4 | -3 | -2 | -10
Cc1ccc2occ(CC(=O)N(Cc3ccc(Cl)cc3)Cc3ccco3)c2c1 | . | 90* | 21 | . | -26
CC(=O)NC(c1cc(Cl)c2cccnc2c1O)C1CC1 (stereo not given) | 1 | 4 | 4 | 1 | -55*
CC(C)C(=O)Nc1c(C(=O)N2CCN(c3ncccn3)CC2)oc2ccccc12 | -3 | 0 | -8 | 18 | -34*
Cc1cc(C)c2c(c1)/C(=N/NS(=O)(=O)c1ccc(Br)cc1)CCC2 | 8 | 3 | 0 | 0 | 10
CC1CC(C)CN(C(=O)C2CC(=O)N(c3ccc4c(c3)OCCO4)C2)C1 (stereo not given) | -2 | 1 | 0 | -2 | 4
COc1cc(C2C3=C(CC(c4ccco4)CC3=O)Nc3ccccc3N2C(C)=O)cc(OC)c1OC (stereo not given) | -3 | 1 | 0 | 2 | -4
O=C(CCN1C(=O)S/C(=C\C=C\c2ccccc2)C1=O)Nc1ccc(O)cc1 | -20 | -1 | -2 | ? | -38*
Cc1c(OC(C)C(=O)NC2CC(C)(C)NC(C)(C)C2)ccc2c3c(c(=O)oc12)CCC3 (stereo not given) | 2 | 2 | -5 | -2 | -49*
O=[N+]([O-])c1ccc2nc(-[n+]3c(-c4ccccc4)cc(-c4ccccc4)cc3-c3ccccc3)[nH]c2c1 | 12 | 17 | -7 | 12 | 5
O=C(CSc1nc2[nH]c(=O)cc(O)c2s1)Nc1cccc(Br)c1 | ? | 2 | 4 | 2 | 2
COc1ccc(C(=O)CC2(O)C(=O)N(Cc3ccccc3)c3ccc(Br)cc32)cc1 (stereo not given) | . | 1 | 0 | . | 9
CCc1ccc(NCc2cc3cc4c(cc3n(CC(=O)Nc3cccc(OC)c3)c2=O)OCO4)cc1 | . | 56* | -2 | . | 3
Fc1ccc(CNC(=S)Nc2ccc(OC(F)F)cc2)cc1 | 9 | 26 | -7 | ? | -42*
O=C(O)CCCCNCc1ccccc1 | 0 | 1 | 1 | 0 | 6
SMILES | TRPV1 PAM | D1 agonist | D1 potentiator | TRPV1 agonist | D1 antag
CC1CCC(NC(=O)c2ccc3c(c2)N(Cc2cccc(F)c2)C(=O)c2ccccc2S3)CC1 (stereo not given) | . | 6 | -2 | . | 0
COc1ccc(OC)c(NC(=O)c2cccc(N3C(=O)C4C5CCC(C5)C4C3=O)c2)c1 (stereo not given) | -11 | 7 | -2 | 24 | -12
COc1ccccc1CC(=O)Nc1ccc2nc(Nc3cccc(Cl)c3)cc(C)c2c1 | . | 4 | -2 | . | 5
O=C(OCc1ccc([N+](=O)[O-])cc1)C1CC(=O)N(CCc2ccccc2)C1 (stereo not given) | -22 | 7 | -4 | 20 | -40*
COc1cccc(Nc2nc3ccc(C)cc3nc2-n2nc(C)cc2C)c1 | . | 2 | 0 | . | 14
Cc1cc(Br)ccc1NC(=O)CCS(=O)(=O)c1cccc2nsnc12 | . | -3 | 3 | . | -4
CCOC(=O)c1ccccc1NC(=O)Cn1c(=O)n(CCC(=O)NCc2ccccc2OC)c(=O)c2ccccc21 | . | 0 | 0 | . | -1
COc1cc(OC)c(NC(=O)CCCn2nc(C)c3sc4ccccc4c3c2=O)cc1Cl | . | 3 | -3 | . | -71*
